Laboratory results: ChEMBL document CHEMBL1157539, “Thousands of chemical starting points for antimalarial lead identification” (Nature, 2010)

How the values were obtained:
Format in all cases: functional
[1] = system: Plasmodium falciparum; assay: GSK_TCMDC: Inhibition of Plasmodium falciparum 3D7 in whole red blood cells, using parasite LDH activity as an index of growth. Test compounds present at 2uM
[2] = system: Plasmodium falciparum; assay: GSK_TCMDC: Inhibition of Plasmodium falciparum Dd2 in whole red blood cells, using parasite LDH activity as an index of growth. Test compounds present at 2uM
[3] = system: HepG2; assay: GSK_TCMDC: Percent inhibition of human HepG2 cell line. Test compounds present at 10uM.

| SMILES | Inhibition [1] | Inhibition [2] | Inhibition [3] |
| --- | --- | --- | --- |
| Cc1nnc2c(NC(=O)NC(C)C)cc3cc(-c4ccc(CN5CCCCC5)cc4)ccc3n12 | 87% | 8% | 70% |
| CC(C)(C)c1ccc2[nH]c(-c3ccc(C(=O)NCCCc4ccccc4)cc3)nc2c1 | 95% | 14% | 11% |
| O=C(O)C(F)(F)F.O=[N+]([O-])c1ccc(Oc2ccccc2CNCC2CCN(CC3CCCCC3)CC2)cc1 | 89% | 28% | 40% |
| Nn1c(=O)oc2ccc(Cl)cc2c1=O | 97% | 96% | 4% |
| CCN(CC)c1ccc(-c2nc3cc(Cl)cnc3[nH]2)cc1 | 85% | 85% | 16% |
| CCCCCCN1CCC(CNCc2cccc([N+](=O)[O-])c2)CC1.O=C(O)C(F)(F)F | 95% | 15% | 16% |
| CCc1cccc(C)c1-n1nc(-c2cc(C(C)(C)C)oc2C)cc1N | 95% | 95% | 4% |
| Clc1cccc(Cl)c1CCNCC1CCN(CC2CCCCC2)CC1.O=C(O)C(F)(F)F | 98% | 94% | 39% |
| Cc1cccc2nc(-c3ccc(-c4ccc(CNCCc5ccncc5)cc4)cc3)[nH]c12.O=C(O)C(F)(F)F | 100% | 98% | 34% |
| Cc1cc(-c2ccc3c(c2)CCN(CCC2CCC(NC(=O)/C=C/c4cccc(F)c4)CC2)CC3)on1.Cl (stereo not drawn) | 95% | 19% | 23% |
| O=C(/C=C/c1ccc(Cl)c(Cl)c1)NCCCCCN1CCC(NC(=S)Nc2cccc(Cl)c2)CC1 | 99% | 43% | 24% |
| CN1CCC[C@@H](Oc2cc3c(cc2Br)CCN3C(=O)Nc2ccc(-c3ccncc3)c(Cl)c2)C1 | 99% | 64% | 26% |
| CCc1cn2c3c(cc(C(=O)N[C@@H](Cc4cccc(F)c4)[C@H](O)CNC4CCCCC4)cc13)N(C)S(=O)(=O)CC2.O=CO | 99% | 99% | 5% |
| COc1nc2c(N3CCN(CCNCc4ccc5c(n4)NC(=O)CS5)CC3)ccnc2cc1F | 100% | 96% | 18% |
| CCNCc1ccc(-c2cc3ncnc(Nc4ccc(OCc5cccc(F)c5)c(Cl)c4)c3s2)[nH]1 | 100% | 74% | 22% |
| CN(C)CCN(Cc1ccc(-c2ccc(CNCCc3ccccc3)cc2)nc1)C(=O)CCC1CCCC1.O=C(O)C(F)(F)F | 96% | 89% | 98% |

| SMILES | Inhibition [1] | Inhibition [2] | Inhibition [3] |
| --- | --- | --- | --- |
| CCN(CC)S(=O)(=O)n1ncc2c3c(N)nc(N)nc3ccc21.Cl | 93% | 16% | 67% |
| CCCCCCCCCn1c(NCc2cc(Cl)ccc2O)nc2ccccc21 | 97% | 92% | 13% |
| Cc1cc(N2CCCC2)nc(Nc2ccc(NC(=O)C(C)(C)C)cc2)n1 | 95% | 15% | 24% |
| Cc1cc(N2CCC(NS(=O)(=O)c3ccccc3)CC2)nc(Nc2cccc(C#N)c2)n1.O=C(O)C(F)(F)F | 93% | 29% | 52% |
| CCOc1ccc(-c2nc(NC(=O)COc3ccc(OC)cc3)sc2C)cc1 | 99% | 87% | 0% |
| COc1ccc2c(C)cc(NCCCN(C)C)nc2c1.O=C(O)C(=O)O | 95% | 19% | 10% |
| COc1ccc2ncc(F)c(CCN3CCC[C@H](CNCc4ccc5c(n4)NC(=O)CS5)C3)c2n1.Cl | 96% | 34% | 16% |
| O=C(NCCc1ccccc1)N(Cc1ccccc1-c1cccc(CNCc2ccc3c(c2)OCO3)c1)C1CCN(Cc2ccccc2)CC1.O=C(O)C(F)(F)F | 93% | 77% | 29% |
| O=C(N[C@@H](Cc1ccccc1)[C@H](O)CNCCC(F)(F)F)c1cccc(OCC2CC2)c1 | 98% | 95% | 0% |
| CC(C)CCCC(C)(C)NC[C@@H](O)[C@H](Cc1ccccc1)NC(=O)c1cccc(OCC2CC2)c1 | 96% | 91% | 99% |
| C[C@H]1CN(Cc2cccc(-c3cc(CNC(=O)c4cccc(CN5CCN(CCOc6ccccc6)CC5)c4)ccc3F)c2)CCN1.O=C(O)C(F)(F)F | 91% | 88% | 59% |
| O=C(Nc1cccc(CN2CCN(C(=O)c3cccs3)CC2)c1)c1cccs1.O=C(O)C(F)(F)F | 95% | 91% | 0% |
| CCc1cc2c3c(N)nc(N)nc3ccc2n1C(C)CC (stereo not drawn) | 100% | 99% | 73% |
| CC(C)NCc1cccc(-c2cccc(NC(=O)c3cccc(Cl)c3)c2)c1.O=C(O)C(F)(F)F | 98% | 38% | 36% |
| CCc1cn2c3c(cc(C(=O)N[C@@H](Cc4cccc(Cl)c4)[C@H](O)CNC4CC4)cc13)N(C)S(=O)(=O)CC2.O=CO | 98% | 98% | 10% |
